The full data set covers some 7,900 targets. This sample favours those with a hit. About 0.6% of all pairs of compound and target were hits. Unmarked numbers belong to inactive results.
How the values were obtained:
Test in all cases: log2 fold change, soluble protein after heating vs DMSO (PISA); higher = thermal stabilisation; K562 cells, 10 uM, 30 min; active = over 0.2 and 3.5 SD of the protein, either way, in both replicates (recomputed)
[1] = compound: COC1=CC=C(C=C1)CN2C=CC3=C2C=C(C=C3)C(=O)NO
Summary of the method: (§1)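 K562 cells at 2×10^6 cells/mL were treated for 30 min with 10 μM compound, and aliquots were heated for 3 min over 48°C-58°C before pooling. Extraction used PBS with 0.5% NP-40 at 4°C, and soluble protein was the supernatant after 21,000xg for 90 min, measured by TMTpro 16plex LC-MS/MS with channel sums equalised. Thermal stability values, relative to control samples and from duplicates, are log2 fold changes.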

filanesib = compound: CON(C)C(=O)N1N=C(c2cc(F)ccc2F)S[C@@]1(CCCN)c1ccccc1 [filanesib]
Summary of the method: as §1

zotarolimus = compound: CO[C@H]1C[C@@H]2CC[C@@H](C)[C@@](O)(O2)C(=O)C(=O)N2CCCC[C@H]2C(=O)O[C@H]([C@H](C)C[C@@H]2CC[C@H](n3cnnn3)[C@H](OC)C2)CC(=O)[C@H](C)/C=C(\C)[C@@H](O)[C@@H](OC)C(=O)[C@H](C)C[C@H](C)/C=C/C=C/C=C/1C [zotarolimus]
Summary of the method: as §1

idasanutlin = compound: COc1cc(C(=O)O)ccc1NC(=O)[C@@H]1N[C@@H](CC(C)(C)C)[C@](C#N)(c2ccc(Cl)cc2F)[C@H]1c1cccc(Cl)c1F [idasanutlin]
Summary of the method: as §1

alisertib = compound: COc1cc(Nc2ncc3c(n2)-c2ccc(Cl)cc2C(c2c(F)cccc2OC)=NC3)ccc1C(=O)O [alisertib]
Summary of the method: as §1

[2] = compound: COc1cc2nc(-c3cc(F)ccc3O)nc(N[C@@H]3CNC[C@H]3C(C)(C)O)c2cc1OC
Summary of the method: as §1

gefitinib = compound: COc1cc2ncnc(Nc3ccc(F)c(Cl)c3)c2cc1OCCCN1CCOCC1 [gefitinib]
Summary of the method: as §1

[3] = compound: COc1cccc2cc(-c3nc([C@H]4CC[C@H](C(=O)O)CC4)n4ncnc(N)c34)[nH]c12
Summary of the method: as §1

lapatinib = compound: CS(=O)(=O)CCNCc1ccc(-c2ccc3ncnc(Nc4ccc(OCc5cccc(F)c5)c(Cl)c4)c3c2)o1 [lapatinib]
Summary of the method: as §1

pictilisib = compound: CS(=O)(=O)N1CCN(Cc2cc3nc(-c4cccc5[nH]ncc45)nc(N4CCOCC4)c3s2)CC1 [pictilisib]
Summary of the method: as §1

Chain of UniProt P62195 (P62195 whole entry, looked up): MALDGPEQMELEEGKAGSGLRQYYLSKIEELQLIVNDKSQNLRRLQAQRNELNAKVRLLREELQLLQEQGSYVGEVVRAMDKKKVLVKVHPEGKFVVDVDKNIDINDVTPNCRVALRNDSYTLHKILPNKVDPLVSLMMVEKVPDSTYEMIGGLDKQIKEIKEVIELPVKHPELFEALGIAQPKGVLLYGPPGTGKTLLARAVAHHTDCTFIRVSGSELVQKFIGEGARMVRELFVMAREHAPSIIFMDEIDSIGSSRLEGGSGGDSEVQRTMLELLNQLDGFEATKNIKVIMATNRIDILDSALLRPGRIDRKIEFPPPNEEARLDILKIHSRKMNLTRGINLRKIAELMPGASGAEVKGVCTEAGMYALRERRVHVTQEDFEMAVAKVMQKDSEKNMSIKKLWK
Chain of UniProt P43686 (P43686 whole entry, looked up): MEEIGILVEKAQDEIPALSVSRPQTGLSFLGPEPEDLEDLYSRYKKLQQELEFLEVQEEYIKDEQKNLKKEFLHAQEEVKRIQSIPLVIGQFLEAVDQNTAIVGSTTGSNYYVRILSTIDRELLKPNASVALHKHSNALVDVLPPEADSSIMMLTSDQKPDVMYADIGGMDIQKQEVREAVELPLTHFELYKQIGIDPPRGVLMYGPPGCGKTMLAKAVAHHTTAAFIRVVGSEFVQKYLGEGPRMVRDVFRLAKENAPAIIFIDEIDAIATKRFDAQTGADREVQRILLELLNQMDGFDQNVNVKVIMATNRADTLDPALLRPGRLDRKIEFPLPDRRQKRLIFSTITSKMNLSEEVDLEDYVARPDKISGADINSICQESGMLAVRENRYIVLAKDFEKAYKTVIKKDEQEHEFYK
Chain of UniProt Q8WUK0 (Q8WUK0 whole entry, looked up): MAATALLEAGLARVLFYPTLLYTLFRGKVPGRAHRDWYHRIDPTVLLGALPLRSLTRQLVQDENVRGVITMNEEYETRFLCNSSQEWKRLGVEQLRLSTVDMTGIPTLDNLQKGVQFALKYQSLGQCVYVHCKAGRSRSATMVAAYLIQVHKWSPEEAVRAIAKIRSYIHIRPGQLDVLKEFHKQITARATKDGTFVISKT
Chain of UniProt Q13200 (Q13200 whole entry, looked up): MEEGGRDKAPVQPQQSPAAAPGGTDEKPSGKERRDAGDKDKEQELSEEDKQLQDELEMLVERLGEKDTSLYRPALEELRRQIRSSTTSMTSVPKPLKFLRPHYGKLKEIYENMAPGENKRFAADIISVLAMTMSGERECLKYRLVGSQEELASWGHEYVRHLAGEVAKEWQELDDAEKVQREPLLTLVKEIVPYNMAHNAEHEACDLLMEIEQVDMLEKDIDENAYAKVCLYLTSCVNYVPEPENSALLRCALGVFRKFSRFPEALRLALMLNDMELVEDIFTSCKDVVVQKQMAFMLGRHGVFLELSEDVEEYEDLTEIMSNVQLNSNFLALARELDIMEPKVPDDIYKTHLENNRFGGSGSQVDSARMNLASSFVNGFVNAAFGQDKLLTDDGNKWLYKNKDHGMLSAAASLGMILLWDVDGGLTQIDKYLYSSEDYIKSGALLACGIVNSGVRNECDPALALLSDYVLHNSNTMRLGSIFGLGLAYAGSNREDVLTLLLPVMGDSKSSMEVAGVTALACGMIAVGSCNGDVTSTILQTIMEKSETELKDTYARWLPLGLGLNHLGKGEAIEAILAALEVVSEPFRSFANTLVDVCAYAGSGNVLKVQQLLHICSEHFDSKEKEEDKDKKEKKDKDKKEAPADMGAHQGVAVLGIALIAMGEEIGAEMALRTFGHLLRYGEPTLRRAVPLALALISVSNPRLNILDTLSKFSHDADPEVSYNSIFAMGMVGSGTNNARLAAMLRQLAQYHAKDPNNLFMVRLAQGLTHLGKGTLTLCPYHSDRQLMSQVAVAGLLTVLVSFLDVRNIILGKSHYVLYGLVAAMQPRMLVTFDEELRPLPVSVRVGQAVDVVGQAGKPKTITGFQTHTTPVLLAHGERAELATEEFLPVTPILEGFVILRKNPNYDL
Chain of UniProt Q15257 (Q15257 whole entry, looked up): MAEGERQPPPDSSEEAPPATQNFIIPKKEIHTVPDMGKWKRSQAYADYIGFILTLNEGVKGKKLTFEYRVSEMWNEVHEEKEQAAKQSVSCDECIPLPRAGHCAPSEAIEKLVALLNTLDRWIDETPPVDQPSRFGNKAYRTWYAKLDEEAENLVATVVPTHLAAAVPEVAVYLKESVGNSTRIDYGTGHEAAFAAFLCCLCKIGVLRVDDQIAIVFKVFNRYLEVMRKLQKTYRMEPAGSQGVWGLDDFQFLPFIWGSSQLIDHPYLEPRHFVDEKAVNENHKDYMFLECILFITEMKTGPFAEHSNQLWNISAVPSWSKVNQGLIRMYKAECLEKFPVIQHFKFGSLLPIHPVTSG
Chain of UniProt P11216 (P11216 whole entry, looked up): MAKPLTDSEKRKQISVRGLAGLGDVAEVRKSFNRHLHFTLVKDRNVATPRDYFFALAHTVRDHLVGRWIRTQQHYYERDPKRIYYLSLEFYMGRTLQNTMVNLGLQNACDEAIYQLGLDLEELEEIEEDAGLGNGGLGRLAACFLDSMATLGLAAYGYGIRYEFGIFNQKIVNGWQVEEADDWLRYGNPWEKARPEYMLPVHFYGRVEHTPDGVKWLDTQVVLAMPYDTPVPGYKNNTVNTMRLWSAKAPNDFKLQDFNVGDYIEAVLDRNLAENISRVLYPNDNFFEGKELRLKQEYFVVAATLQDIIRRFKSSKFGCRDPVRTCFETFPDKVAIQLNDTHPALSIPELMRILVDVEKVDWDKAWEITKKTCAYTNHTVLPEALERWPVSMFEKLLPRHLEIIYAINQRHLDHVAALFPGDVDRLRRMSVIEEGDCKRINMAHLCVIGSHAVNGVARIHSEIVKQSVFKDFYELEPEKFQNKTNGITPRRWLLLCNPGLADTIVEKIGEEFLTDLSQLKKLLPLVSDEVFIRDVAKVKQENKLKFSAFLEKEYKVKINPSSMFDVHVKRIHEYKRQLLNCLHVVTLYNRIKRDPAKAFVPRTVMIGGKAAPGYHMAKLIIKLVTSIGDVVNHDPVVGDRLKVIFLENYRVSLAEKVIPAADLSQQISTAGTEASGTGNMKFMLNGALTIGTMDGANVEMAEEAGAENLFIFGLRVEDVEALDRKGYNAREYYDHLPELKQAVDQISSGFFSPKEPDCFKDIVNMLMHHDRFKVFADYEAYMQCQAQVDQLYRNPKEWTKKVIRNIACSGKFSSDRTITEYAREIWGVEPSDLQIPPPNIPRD
Chain of UniProt Q93096 (Q93096 whole entry, looked up): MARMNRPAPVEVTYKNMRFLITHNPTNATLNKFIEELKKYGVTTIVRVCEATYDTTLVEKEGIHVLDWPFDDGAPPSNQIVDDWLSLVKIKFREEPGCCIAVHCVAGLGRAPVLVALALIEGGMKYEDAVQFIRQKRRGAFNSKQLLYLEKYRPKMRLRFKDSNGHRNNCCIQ
Chain of UniProt P31323 (P31323 whole entry, looked up): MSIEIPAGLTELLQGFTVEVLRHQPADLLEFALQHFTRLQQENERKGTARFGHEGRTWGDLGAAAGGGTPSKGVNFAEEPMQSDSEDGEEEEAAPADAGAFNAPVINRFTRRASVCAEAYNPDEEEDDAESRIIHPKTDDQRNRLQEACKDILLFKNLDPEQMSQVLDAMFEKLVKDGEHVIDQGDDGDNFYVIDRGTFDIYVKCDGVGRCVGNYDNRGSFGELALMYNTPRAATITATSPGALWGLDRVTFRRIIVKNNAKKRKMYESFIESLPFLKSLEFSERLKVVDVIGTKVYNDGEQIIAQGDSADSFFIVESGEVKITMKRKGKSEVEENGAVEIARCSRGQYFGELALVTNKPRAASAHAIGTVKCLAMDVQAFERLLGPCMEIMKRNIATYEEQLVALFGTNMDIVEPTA
Chain of UniProt Q9H300 (Q9H300 whole entry, looked up): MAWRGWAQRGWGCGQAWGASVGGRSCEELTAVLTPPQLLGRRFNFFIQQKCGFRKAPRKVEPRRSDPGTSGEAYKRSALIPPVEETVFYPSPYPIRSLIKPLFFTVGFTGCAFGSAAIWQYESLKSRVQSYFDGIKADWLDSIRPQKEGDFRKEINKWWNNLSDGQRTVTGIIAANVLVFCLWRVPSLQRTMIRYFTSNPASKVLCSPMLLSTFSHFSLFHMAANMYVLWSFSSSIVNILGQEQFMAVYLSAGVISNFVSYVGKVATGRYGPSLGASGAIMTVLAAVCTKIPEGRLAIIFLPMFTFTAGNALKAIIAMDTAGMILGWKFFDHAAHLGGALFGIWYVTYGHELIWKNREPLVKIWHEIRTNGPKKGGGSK
Chain of UniProt Q10713 (Q10713 whole entry, looked up): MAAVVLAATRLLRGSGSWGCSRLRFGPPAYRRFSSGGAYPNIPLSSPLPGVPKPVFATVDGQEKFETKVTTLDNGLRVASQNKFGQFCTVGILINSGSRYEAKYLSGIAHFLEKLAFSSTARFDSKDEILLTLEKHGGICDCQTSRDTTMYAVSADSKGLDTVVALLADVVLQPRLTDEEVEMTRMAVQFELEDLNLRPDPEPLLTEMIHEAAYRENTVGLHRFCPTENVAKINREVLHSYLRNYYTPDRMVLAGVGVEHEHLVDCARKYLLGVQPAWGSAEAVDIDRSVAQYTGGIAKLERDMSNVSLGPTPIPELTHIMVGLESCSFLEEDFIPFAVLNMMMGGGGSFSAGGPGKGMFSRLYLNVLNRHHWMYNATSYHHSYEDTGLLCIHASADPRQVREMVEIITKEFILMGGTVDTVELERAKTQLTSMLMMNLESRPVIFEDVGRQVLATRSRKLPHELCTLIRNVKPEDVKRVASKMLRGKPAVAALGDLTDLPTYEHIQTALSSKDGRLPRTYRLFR
Chain of UniProt Q8N165 (Q8N165 whole entry, looked up): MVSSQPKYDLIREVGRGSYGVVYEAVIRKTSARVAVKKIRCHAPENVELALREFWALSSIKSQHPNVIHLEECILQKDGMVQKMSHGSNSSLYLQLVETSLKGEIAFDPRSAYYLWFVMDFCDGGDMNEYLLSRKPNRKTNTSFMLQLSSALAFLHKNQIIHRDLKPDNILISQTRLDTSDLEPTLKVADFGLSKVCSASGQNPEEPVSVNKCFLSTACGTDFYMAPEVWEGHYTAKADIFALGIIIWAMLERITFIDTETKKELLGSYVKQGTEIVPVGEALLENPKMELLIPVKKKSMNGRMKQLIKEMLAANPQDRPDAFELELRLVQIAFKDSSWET

Row | Target | log2 fold change [1] | log2 fold change (filanesib) | log2 fold change (zotarolimus) | log2 fold change (idasanutlin) | log2 fold change (alisertib) | log2 fold change [2] | log2 fold change (gefitinib) | log2 fold change [3] | log2 fold change (lapatinib) | log2 fold change (pictilisib)
1 | PSMD2 (UniProt Q13200) | -0.036 | 0.051 | -0.015 | 0.039 | -0.089 | -0.071 | -0.043 | -0.053 | 0.077 | -0.059
2 | PHAX (UniProt Q9H814) | -0.01 | 0.045 | 0.004 | 0.018 | -0.057 | -0.09 | 0.007 | 0.032 | 0.039 | 0.002
3 | PRKAR2B (UniProt P31323) | -0.032 | 0.06 | 0.153 | 0.05 | -0.007 | -0.63 (active) | -0.026 | -0.024 | 0.048 | -0.056
4 | POLR2M (UniProt Q6EEV4) | -0.046 | 0.076 | 0.034 | 0.046 | -0.144 | -0.063 | 0.076 | -0.033 | -0.084 | –
5 | PCYT1B (UniProt Q9Y5K3) | 0.005 | 0.026 | 0 | -0.029 | -0.156 | 0.131 | -0.051 | 0.018 | -0.019 | -0.12
6 | PIP4K2B (UniProt P78356) | 0.028 | -0.146 | 0.025 | -0.104 | -0.045 | 0.379 (active) | 0.035 | 0.207 | -0.026 | 0.022
7 | PRKCQ (UniProt Q04759) | -0.044 | -0.027 | 0.052 | -0.003 | -0.018 | -0.206 | 0.021 | -0.008 | 0.041 | -0.053
8 | PNPLA4 (UniProt P41247) | 0.041 | -0.184 | -0.142 | 0.003 | 0.026 | -0.133 | 0.015 | 0.113 | -0.049 | –
9 | QRICH1 (UniProt Q2TAL8) | 0.015 | 0.004 | -0.022 | -0.072 | 0.071 | 0.08 | 0.137 | 0.032 | 0.011 | –
10 | PDIK1L (UniProt Q8N165) | -0.014 | 0.112 | -0.059 | 0.001 | 0.099 | -0.127 | 0.012 | 0.092 | 0.086 | –
11 | PCBP1 (UniProt Q15365) | 0.076 | -0.036 | 0.102 | -0.044 | -0.015 | -0.014 | -0.003 | -0.003 | -0.022 | -0.036
12 | PRMT8 (UniProt Q9NR22) | -0.143 | -0.162 | -0.014 | -0.109 | -0.028 | -0.019 | 0.002 | 0.042 | 0.145 | 0.025
13 | PMM1 (UniProt Q92871) | -0.084 | 0.021 | -0.003 | 0.022 | -0.039 | 0.124 | 0.16 | 0.022 | -0.02 | -0.17
14 | POTEI (UniProt P0CG38) | 0.033 | 0.04 | 0.025 | -0.007 | 0.037 | -0.003 | 0.015 | 0.067 | -0.006 | 0.012
15 | PRKAG1 isoform 3 (UniProt P54619) | -0.02 | -0.036 | 0 | -0.004 | 0.022 | 0.008 | 0.002 | 0.049 | -0.055 | -0.037
16 | POLR2C (UniProt P19387) | -0.04 | 0.034 | -0.012 | -0.074 | 0.013 | -0.022 | -0.045 | 0.086 | 0.099 | –
17 | PML (UniProt P29590) | -0.043 | 0.014 | 0.041 | 0.003 | -0.022 | -0.026 | -0.015 | -0.081 | 0.024 | 0.119
18 | PSMD8 (UniProt K7ERW6) | -0.188 | – | – | – | – | – | – | – | – | –
19 | PTP4A1 (UniProt Q93096) | 0.009 | -0.088 | 0.05 | 0.089 | -0.129 | -0.267 (active) | 0.033 | 0.04 | 0.024 | 0.068
20 | POLR2A (UniProt P24928) | -0.005 | -0.021 | -0.026 | -0.054 | 0.001 | 0.258 (active) | 0.015 | 0.042 | 0 | 0.05
21 | PSMC4 (UniProt P43686) | -0.052 | 0.066 | 0.008 | 0.017 | -0.049 | -0.007 | -0.052 | -0.022 | 0.033 | -0.099
22 | PRKD2 isoform 3 (UniProt Q9BZL6) | -0.05 | -0.037 | -0.125 | 0.078 | -0.03 | -0.042 | -0.159 | 0.033 | -0.011 | -0.17
23 | PYGB (UniProt P11216) | -0.024 | 0.035 | -0.023 | -0.013 | -0.019 | 0.237 (active) | -0.037 | 0.028 | -0.223 | -0.164
24 | PTPMT1 (UniProt Q8WUK0) | -0.084 | -0.26 | -0.027 | -0.002 | 0.006 | -0.327 (active) | -0.021 | 0.034 | -0.064 | 0.02
25 | PFAS (UniProt O15067) | 0.149 | -0.045 | 0.069 | 0.085 | 0.029 | 0.26 | -0.005 | 0.013 | -0.063 | -0.449 (active)
26 | PMPCA (UniProt Q10713) | -0.041 | 0.013 | 0.035 | -0.1 | -0.089 | -0.02 | 0.043 | 0.009 | -0.023 | 0.018
27 | PSMC5 (UniProt P62195) | -0.024 | 0.037 | -0.018 | 0 | -0.019 | -0.053 | -0.025 | -0.031 | 0.052 | -0.05
28 | PTPA (UniProt Q15257) | -0.015 | -0.022 | 0.02 | -0.064 | -0.041 | 0.034 | 0.018 | 0.036 | 0.012 | 0.02
29 | PARL (UniProt Q9H300) | -0.061 | -0.091 | -0.034 | -0.068 | -0.016 | -0.2 | 0.038 | 0.08 | 0.04 | 0.011
